Source: PubChem
Rows were chosen to be rich in hits. Some 7.9% of all compounds tested hit in one or more screens of this group.
HCV inh = qHTS Assay for Inhibitors of Hepatitis C Virus (HCV). Huh7.5.1 HCVcc-Cre infection, luciferase reporter, 44 h. actives 3.4% (n = 340,000). AID 651820, 2012. Potency, µM (top dose mostly 41.8 µM), without a hit: at the highest dose activity change, negative = inhibition, usual class: inhibitors; active = well fitted inhibition curve with a large enough effect; inconclusive = small, poorly fitted or top-dose-only effect, or another doubt; inactive = no such curve, though single readings can be large or run the other way; also: potency is read from the fitted curve at half-maximal effect
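1,000 cells/well; 4 h culture; + compound; + HCVcc-Cre (~0.5 moi); 44 h; luciferase substrate, RT 15 min; read 15 sec.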
Lassa entry inh = qHTS for Inhibitors of binding or entry into cells for Lassa Virus | Lassa virus pseudotype entry inhibition, cell reporter | Potency, µM (doses to about 37.9 µM), without a hit: top-dose activity change, negative = inhibition, usual class: inhibitors | actives 1.2% (n = 300,000); calls by dose curve; tested in HEK293 cells; also: potency is read from the fitted curve at half-maximal effect; nearly all actives have a fitted effect of over 50% in size
MARV entry inh = qHTS for inhibitors of binding or entry into cells for Marburg Virus | actives 1.8% (n = 300,000) | Potency, µM (top dose mostly 37.8 µM), for the others: at the top dose activity change, negative = inhibition, actives largely listed as inhibitors | Marburg virus pseudotyped entry inhibition, cell reporter; calls by dose curve; tested in HEK293 cells; also: potency is read from the fitted curve at half-maximal effect
FMDV antiviral = High Throughput Screening for Foot and Mouth Disease Virus Antivirals | FMDV antiviral cell-based qHTS | Potency, µM (doses to about 57.9 µM), without a hit: at the highest dose activity change, negative = inhibition, actives largely listed as inhibitors | actives 1.2% (n = 410,000) | AID 1159524, 2015; calls by dose curve; tested in HEK293T cells; also: read-out not given here; potency is read from the fitted curve at half-maximal effect; nearly all actives have a fitted effect of over 45% in size
HCMV inh = qHTS Assay for inhibitors of the human cytomegalovirus (HCMV) | HFF cells, HCMV-luciferase reporter, 72 h; hits give low values | activity change, negative = inhibition, % at 57.5 µM | actives 4.5% (n = 410,000) | AID 1259415, 2018; in the data active = activity change below about -60%; inconclusive = no clear call, values can overlap the other calls; inactive = above about -39%
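Inhibition of viral replication was scored as loss of reporter luminescence in HFFs infected with HCMV-luciferase (MOI 1 PFU/cell) for 72 h; compounds tested at 2 doses, normalized to buffer and Salinomycin controls.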
* marks the source's active call; other numbers are inactive results; ? = inconclusive; . = not tested or not shown; + = active, no number; ! = a repeat was not active; [ ] = dose if it differs, or a comment. % is scaled to controls: 0 for no effect and ±100 for the full control effect.

SMILES	HCV inh	Lassa entry inh	MARV entry inh	FMDV antiviral	HCMV inh
O=C(N/N=C/c1ccc(O)c2ncccc12)c1cccc(Br)c1	3.5µM*	?	13µM*	-4%	-99*
Cc1cc(N2CCN(C)CC2)ccc1NC(=O)c1c2c(nc3ccccc13)CCN(Cc1ccccc1)C2	2µM*	?	?	-10%	.
CCN1C(=O)c2ccccc2S(=O)c2ccc(C(=O)NCc3ccc(Cl)cc3)cc21 (stereo not drawn)	.	-2%[46.1 µM]	11%[46.1 µM]	?	-26
C#CCN1C(=O)CC[C@@]23C1=NC(C(=O)OC)=C(C(=O)OC)[C@@H]2N(CC=C(C)C)c1ccccc13	.	?	15%[14.2 µM]	.	.
CC(C)COc1ccc(C(=O)N(Cc2cccc(F)c2)C2CCS(=O)(=O)C2)cc1 (stereo not drawn)	.	-29%[46.1 µM]	?	-9%	2
CN(C)c1cccc(NC(=O)C2Cc3c(-c4ccccc4Oc4ccccc4)ccnc3O2)c1 (stereo not drawn)	.	.	.	-35%	-83*
O=C(c1cc(Sc2cccc(Cl)c2)nc2ccccc12)N1CCN(c2ccccn2)CC1	10µM*	?	?	-24%	?
COc1ccc(NC(=O)CCCN2C(=O)CCn3nc(-c4cn(C)c5ccccc45)cc32)cc1	.	-8%[46.1 µM]	.	-25%	6
Cn1c(-[n+]2c(-c3ccccc3)cc(-c3ccccc3)cc2-c2ccccc2)nc2c([N+](=O)[O-])cccc21	?	?	?	-4%	-60*
COc1ccc(-c2cc(CCCC(=O)N3CCN(c4ccc(OC)cc4)CC3)no2)cc1	11µM*	.	3%	?	-22
Cc1ccsc1C(=O)NNC(=O)c1cccc(S(=O)(=O)N2CCCC2)c1	5%	19%	7%	-2%	+
Cc1sc(NC(=O)/C=C/c2ccc3c(c2)OCO3)nc1-c1ccccc1	?	?	?	6.3µM*	?
CC(=O)Oc1ccc(-c2ccc(C(=O)OCC(=O)c3c(N)n(C)c(=O)n(C)c3=O)cc2)cc1	?	.	.	-15%	-62*
Cc1ccc(C(=O)Nc2nc3ccccc3c(=O)s2)cc1	8.9µM*	-21%	-21%	.	-23
Cc1ccc(N=C2NC(=O)/C(=C\c3ccco3)S2)cc1	-3%	?	7%	47%	-24
CCc1nc2nc(C)cc(Nc3cc(C)ccc3C)n2n1	.	-7%[46.1 µM]	-16%[46.1 µM]	-9%	-8
COc1cc(NC(=O)COC(=O)c2[nH]c(C)c(C(C)=O)c2C)cc(OC)c1	10µM*	-22%[46.1 µM]	?	?	?
COc1ccc(-n2c(CNC(=O)c3cccc(OC)c3OC)nnc2SC)cc1	.	.	.	-5%	.
O=C(c1cccc2ccccc12)N1CCN(c2ccc([N+](=O)[O-])c(NCc3ccco3)c2)CC1	?	1%	?	-14%	?
COc1ccc(Br)cc1-c1nc(CCl)cs1	10µM*	.	.	-4%	?
COc1cc(NC(=O)c2ccc(-c3nc(CSc4ccccc4)c(C)o3)cc2)cc(OC)c1	.	?	.	-3%	?
Cc1c(Cl)cccc1Nc1nn2c(=O)c3ccc(C(=O)NCCC4=CCCCC4)cc3nc2s1	.	-10%[46.1 µM]	.	?	-35
COc1cc2c(cc1OC)C(COc1ccccc1OC)N(C(=O)CC(C)C)CC2 (stereo not drawn)	.	0%[46.1 µM]	.	-3%	2
CC[C@H](C)[C@@H]1NC(=O)[C@H]([C@@H](C)CC)NC(=O)[C@@H](CC(C)C)NC(=O)[C@H](Cc2ccccc2)NC(=O)[C@H](Cc2ccccc2)NC(=O)[C@@H]2CCCN2C(=O)[C@@H]2CCCN2C(=O)[C@H](C(C)C)NC(=O)[C@H](CC(C)C)NC1=O	-25%	.	.	-10%	-80*
CCCCN(CC)CCNC(=O)c1cc2c(C)nc3ccccc3c2o1	6.3µM*	.	.	0%	?
SMILES	HCV inh	Lassa entry inh	MARV entry inh	FMDV antiviral	HCMV inh
Clc1ccc(-c2c[n+](Cc3ccc(Br)cc3)c3n2CCCCC3)cc1	12%	-18%[46.1 µM]	?	6%	-68*
Cc1ccc(C)c(CN2C(=O)c3ccccc3S(=O)c3ccc(C(=O)NCCCN4CCCC4)cc32)c1 (stereo not drawn)	7.1µM*	.	.	-5%	?
O=C(Nc1ncccn1)c1cccc(F)c1	14%	.	.	1%	-76*
Clc1ccc(C[n+]2cc(-c3ccccc3)n3c2CCCCC3)c(Cl)c1	-30%	.	.	?	-78*
COc1ccc(C(C)=O)cc1COC(=O)c1ccc(S(=O)(=O)N(C)C)cc1	-29%	.	.	-16%	11
Cc1ccc(/C=C/C(=O)c2ccccc(=O)c2O)cc1C	?	?	16µM*	?	-66*
CSc1ccc(COC(=O)c2cc([N+](=O)[O-])ccc2N2CCOCC2)cc1	?	?	?	-32%	-83*
FC(F)Oc1ccc(-c2csc(=Nc3cccnc3)n2CC2CCCO2)cc1 (stereo not drawn)	11µM*	?	?	8.9µM*	-76*
Cc1ccc(S(=O)(=O)N(C)c2ccc(OC(C)C(=O)N(C)c3ccccc3)cc2)cc1 (stereo not drawn)	11µM*	?	-29%	-23%	-17
COc1ccc(C2CC(=O)c3cc(-c4nc(-c5cccc([N+](=O)[O-])c5)cs4)c(=O)n(-c4ccc(C)c(C)c4)c3C2)cc1 (stereo not drawn)	.	-23%[46.1 µM]	14%[46.1 µM]	-12%	4
COc1ccc(C)cc1NC(=O)CSc1nc(=O)n(Cc2ccco2)c2c1CCC2	.	7%[46.1 µM]	.	?	-2
C=CC[C@@]1(C(=O)OC)C=C[C@@H](C)[C@H](c2ccccc2Br)N1C(=O)C(F)(F)F	.	2%[14.3 µM]	-11%[14.2 µM]	.	.
CCc1nc(SCc2cc(=O)c3cc(F)ccc3[nH]2)n[nH]1	.	3%[46.1 µM]	.	-7%	3
COc1cc2c(cc1OC)CN(C(=O)[C@@H]1C[C@H](NCc3cn(C)c4ccccc34)CN1C1Cc3ccccc3C1)CC2	.	.	.	-5%	.
CCCN1C(=O)C2(c3ccccc31)c1c(oc3cc(C)c(C)cc3c1=O)C(=O)N2CCCOC (stereo not drawn)	.	19%[46.1 µM]	?	17%	73
CC(C)=CCC/C(C)=C/CO/N=C1\C[C@@H](O)[C@@H](O)[C@@H]2[C@@H]3C(=O)N(Cc4ccc5c(c4)OCO5)C(=O)[C@@H]3CC[C@H]12	.	.	-44%[14.2 µM]	.	.
CCc1nn(CCCC(=O)NCc2ccccc2Br)c(=O)c2cc3occc3n12	38%	.	0%[46.1 µM]	-13%	-68*!
CCOC(=O)Cc1csc(NC(=O)c2ccc(Br)s2)n1	.	.	1%	.	.
Cc1nc(N2CCN(S(=O)(=O)c3ccc(Br)cc3)CC2)c2c(C)c(C)sc2n1	?	24%[46.1 µM]	?	?	-63*
COCCNc1nc(NCC2CCCCC2)c2sc(-c3ccccc3)cc2n1	.	.	.	-20%	?
COc1ccc(-c2ccc([C@H]3[C@H]4C=CC[C@@H](C)[C@@H]4C(=O)N3Cc3ccccc3)c(F)c2)cc1	?	.	.	-11%	26
C[C@@H]1CC[C@H]2C(=O)N(Cc3cccc([N+](=O)[O-])c3)C[C@@H](O)CN2[C@@H]1c1ccc(Br)cc1	.	.	-13%[14.2 µM]	.	.
Cc1cc(CSc2ccccc2)ccc1NC(=O)c1ccc(C)c([N+](=O)[O-])c1	-28%	3%	-14%	-10%	-36
